Each structure is given as a SMILES string. The whole screen tested about 320,000 compounds, of which about 1,000 (0.31%) were called active. The full list was thinned out, with actives kept by preference. Unmarked numbers belong to inactive results.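 Rule for the calls: active = activation above the mean of all tested compounds plus 3 SD, cutoff set per screening run (cut at about 20% in these data); inactive = the rest.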

For this experiment, the target named is Oxytocin receptor (Homo sapiens) (UniProt P30559). Briefly: human OXTR agonists, primary screen, fluorescence, CHO-OTR cells, Fluo-8 calcium (AID 2435).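 Note: peak over basal fluorescence ratio from a 100 s FLIPR kinetic read.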 The note with it: Fluo-8 calcium fluorescence, at 3 µM, hits give high values, normalized: DMSO 0%, oxytocin 100%.
Oxytocin receptor (Homo sapiens), sequence (P30559 whole entry, looked up): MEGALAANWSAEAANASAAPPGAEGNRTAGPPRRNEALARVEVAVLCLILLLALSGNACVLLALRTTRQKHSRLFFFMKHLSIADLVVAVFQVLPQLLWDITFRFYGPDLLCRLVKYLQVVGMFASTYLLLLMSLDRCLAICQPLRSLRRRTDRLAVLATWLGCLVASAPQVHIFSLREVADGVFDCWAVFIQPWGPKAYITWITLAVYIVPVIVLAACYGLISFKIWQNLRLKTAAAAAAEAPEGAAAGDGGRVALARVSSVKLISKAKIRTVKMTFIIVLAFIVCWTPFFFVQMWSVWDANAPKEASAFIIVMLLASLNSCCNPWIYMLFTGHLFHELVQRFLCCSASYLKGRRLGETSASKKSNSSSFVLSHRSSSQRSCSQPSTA
In the case of `CC(O)CNCCOc1cccc(Oc2ccccc2)c1` (stereo not given), the activation is 2.15%.

Turning to `Cc1ccc(C(=O)NC(=S)Nc2ccccc2C)cc1`, the activation was -1.72%.

Regarding `O=C(Nc1ccc2ccccc2c1)/C(=C/c1cccc(Br)c1)NC(=O)c1ccco1`, the activation was 0.36%. On to `COc1ccc(NS(=O)(=O)c2ccc(Oc3c(C#N)cccc3C#N)cc2)cc1`, for which the activation is 21.2% (active). With `O=C(c1ccco1)N1CCN(C(=O)C2CC(c3ccc(Cl)c(Cl)c3)=NO2)CC1` (stereo not given), the activation was 5.71%.

`CCOc1ccc(S(=O)(=O)Nc2ccc(S(=O)(=O)Nc3cc(OC)ccc3OC)cc2)cc1`: the activation is 5.31%. On to `CCCCC(=O)NNC(=S)NC(=O)C(c1ccccc1)c1ccccc1`, for which the activation was 68.1% (active). For the molecule `CCOC(=O)N/N=C1\CC(C)S(=O)(=O)c2ccc(Cl)cc21` (stereo not given), the activation is -2.06%. With `O=C(CCc1ccccc1)Nc1ncc([N+](=O)[O-])s1`, the activation was 12.4%. `COCCn1c(=O)[nH]c(=O)c2cc(C(=O)c3cc(OC)ccc3O)cnc21`: the activation is -0.31%. Consider `CCCCCCCCCCOC(=O)Cn1c(COc2cccc(OC)c2)[n+](C)c2ccccc21`, for which the activation was 21.5% (active). On to `O=C(CN1C(=O)NC2(CCCCC2)C1=O)NCCc1c[nH]c2ccccc12`, for which the activation is 0.26%. As to `CCOC(=O)Cn1c(=O)oc2cc(S(=O)(=O)N(C)Cc3ccco3)ccc21`, the activation was 1.29%.

Regarding `Nc1c(C(=O)c2cccs2)sc2nsc(SCCN3CCCCC3)c12`, the activation was 50.2% (active). As for `O=C(CSc1ncnc2sccc12)N1CCN(C(=O)c2cccs2)CC1`, the activation was 1.17%. `CN(C)CC(O)COc1ccc(C(C)(C)c2ccc(OCC(O)CN(C)C)cc2)cc1` (stereo not given): the activation was 1.29%. On to `Cc1ccc(C(=O)NNC(=O)C(C)Oc2ccc3ccccc3c2)o1` (stereo not given), for which the activation is 1.07%.

With `CCc1ccc(-c2nn(-c3ccccc3C)cc2C(=O)N2CCN(C3CCS(=O)(=O)C3)CC2)cc1` (stereo not given), the activation was 2.09%. As for `CCOC(=O)N1CCN(CCC(=O)Nc2ccccc2)CC1`, the activation is -0.17%. For the molecule `COc1ccc(/C=C2\SC(=S)N(CCCC(=O)NC3CCCC3)C2=O)cc1OC`, the activation was -1.19%. The same measure for `Cc1ccc2oc(=O)c3cnn(CC(=O)N(Cc4ccco4)C4CCCCC4)c3c2c1`: -1.36%. As to `CC(=O)c1ccc(NC(=O)c2sc3nc4n(c(=O)c3c2C)CCCCC4)cc1`, the activation was 7.14%. Next, `CCN(CC)c1ccc2oc(=O)c(C)nc2c1`: 38% (active); `CC(C)(c1ccccc1)c1ccc(OCCN)cc1`: 20.2% (active). For `O=C(O)CCn1c(O)c(C=C2N=c3ccccc3=N2)sc1=S`, the activation was 0.13%.

The values are drawn from PubChem BioAssay AID2435 (The Scripps Research Institute Molecular Screening Center, 2010).
